ChEMBL document CHEMBL3988442, “University of Dundee, Small-Polar-MMV Screening Library” (2021)
For some of these results: Results with a measured potency or affinity are listed apart.

Tests used:
Set-up in all cases: scale not given: direction of the effect not stated beside the values
[1] = target: Protein translocase subunit SecA (Escherichia coli (strain K12)) (UniProt P10408); test: Assay to Identify E. coli SecA ATPase Inhibitors; assay type: functional; conditions: 30 µM
[2] = target: T1, Ubiquitin-activating enzyme e1, putative (Leishmania donovani (strain BPK282A1)) (UniProt E9BSI1); test: Leishmania donovani Ubiquitin Activating Enzyme (LdE1); assay type: functional; conditions: 30 µM
T1 sequence (whole entry): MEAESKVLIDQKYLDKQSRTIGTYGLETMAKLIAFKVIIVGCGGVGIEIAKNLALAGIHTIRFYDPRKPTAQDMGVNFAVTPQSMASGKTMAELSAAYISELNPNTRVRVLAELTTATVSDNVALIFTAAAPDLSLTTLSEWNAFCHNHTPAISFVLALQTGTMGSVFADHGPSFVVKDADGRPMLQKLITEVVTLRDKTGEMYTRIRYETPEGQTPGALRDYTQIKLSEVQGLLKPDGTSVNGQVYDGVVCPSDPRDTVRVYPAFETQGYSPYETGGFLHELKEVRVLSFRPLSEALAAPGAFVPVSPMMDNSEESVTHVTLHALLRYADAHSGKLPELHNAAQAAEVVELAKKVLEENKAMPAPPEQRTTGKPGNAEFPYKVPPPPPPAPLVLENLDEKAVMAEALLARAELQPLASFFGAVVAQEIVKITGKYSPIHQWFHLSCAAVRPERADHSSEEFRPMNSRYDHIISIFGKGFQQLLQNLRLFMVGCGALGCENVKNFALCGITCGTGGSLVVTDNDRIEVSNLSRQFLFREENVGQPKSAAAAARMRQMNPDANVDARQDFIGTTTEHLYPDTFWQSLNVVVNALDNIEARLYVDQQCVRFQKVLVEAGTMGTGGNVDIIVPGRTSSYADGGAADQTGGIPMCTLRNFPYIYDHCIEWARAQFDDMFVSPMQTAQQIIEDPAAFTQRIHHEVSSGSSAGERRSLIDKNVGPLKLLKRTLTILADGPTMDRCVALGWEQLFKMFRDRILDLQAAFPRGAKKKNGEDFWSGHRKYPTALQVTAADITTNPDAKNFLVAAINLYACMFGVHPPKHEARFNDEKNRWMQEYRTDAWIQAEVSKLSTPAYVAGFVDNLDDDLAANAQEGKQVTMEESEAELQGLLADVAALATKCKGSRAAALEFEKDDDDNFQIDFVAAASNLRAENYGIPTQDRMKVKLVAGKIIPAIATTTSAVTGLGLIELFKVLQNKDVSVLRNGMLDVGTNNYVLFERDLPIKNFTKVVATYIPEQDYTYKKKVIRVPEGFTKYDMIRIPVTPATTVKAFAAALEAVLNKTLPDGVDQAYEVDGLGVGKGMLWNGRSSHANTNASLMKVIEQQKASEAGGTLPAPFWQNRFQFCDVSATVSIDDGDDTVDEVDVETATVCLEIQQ

[3] = target: T2, Aspartate--tRNA(Asp/Asn) ligase (Mycobacterium tuberculosis (strain ATCC 25618 / H37Rv)) (UniProt P9WFW3); test: Assay for Asp RNA synthetase-1 from Mycobacterium tuberculosis; assay type: functional; conditions: 30 µM; note: in the data most compounds retested in dose-response had high values
T2 sequence (whole entry): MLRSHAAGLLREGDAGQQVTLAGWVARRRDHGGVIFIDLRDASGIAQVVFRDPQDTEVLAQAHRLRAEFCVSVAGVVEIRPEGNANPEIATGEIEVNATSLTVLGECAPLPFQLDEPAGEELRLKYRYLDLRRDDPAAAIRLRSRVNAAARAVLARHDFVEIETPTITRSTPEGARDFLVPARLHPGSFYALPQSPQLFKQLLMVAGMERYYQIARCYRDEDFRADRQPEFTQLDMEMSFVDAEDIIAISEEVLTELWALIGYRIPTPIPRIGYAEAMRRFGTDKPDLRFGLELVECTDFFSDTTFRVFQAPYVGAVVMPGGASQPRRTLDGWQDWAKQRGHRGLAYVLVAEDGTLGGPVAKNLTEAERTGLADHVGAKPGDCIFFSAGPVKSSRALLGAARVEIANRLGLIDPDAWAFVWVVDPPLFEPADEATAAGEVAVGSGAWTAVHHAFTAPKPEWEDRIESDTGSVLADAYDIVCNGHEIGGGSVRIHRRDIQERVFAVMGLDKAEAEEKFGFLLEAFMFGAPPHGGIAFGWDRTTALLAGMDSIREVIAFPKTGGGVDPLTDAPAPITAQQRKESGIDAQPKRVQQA

[4] = target: AMP-activated protein kinase, AMPK (Homo sapiens) (UniProt P54646+O43741+P54619+Q9UGJ0+Q9Y478+Q13131+Q9UGI9); test: AMP-dependent Kinase enzyme assay. An in vitro enzyme assay that detects ADP turnover that is directly proportional to AMPK activity. This uses naive AMPK that is activated during the assay with MK-8722; assay type: functional; conditions: 30 µM
[5] = target: Sialic acid-binding Ig-like lectin 9 (Homo sapiens) (UniProt Q9Y336); test: Hs-Siglec9 ALPHAscreen SOP 20170721; conditions: 10 µM
[6] = system: Trypanosoma cruzi; test: Trypanosoma cruzi phosphomannomutase and mannose-1-phosphate guanylyltransferase assay; assay type: functional; conditions: 10 µM
[7] = target: T3, Arginase-2, mitochondrial (Homo sapiens) (UniProt P78540); test: in vitro enzyme assay to detect the production of urea directly proportional to the activity of Arginase II; assay type: functional; conditions: 33.3 µM; note: in the data most compounds retested in dose-response had high values
T3 sequence (whole entry): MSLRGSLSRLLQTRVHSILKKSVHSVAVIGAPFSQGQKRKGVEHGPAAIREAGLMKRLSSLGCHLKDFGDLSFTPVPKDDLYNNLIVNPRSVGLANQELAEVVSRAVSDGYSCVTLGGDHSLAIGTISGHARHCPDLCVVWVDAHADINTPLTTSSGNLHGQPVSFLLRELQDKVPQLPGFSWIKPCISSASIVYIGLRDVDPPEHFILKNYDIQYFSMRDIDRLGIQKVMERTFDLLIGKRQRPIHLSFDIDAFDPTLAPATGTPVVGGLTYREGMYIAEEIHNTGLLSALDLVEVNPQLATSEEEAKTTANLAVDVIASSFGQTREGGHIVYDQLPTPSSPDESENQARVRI

[8] = target: T4, Proteasome subunit beta (Trypanosoma cruzi) (UniProt O96673); test: Trypanosoma cruzi proteasome chymotrypsin-like activity (TcProtChymo) assay.; note: in the data most compounds retested in dose-response had high values; assay type: functional; conditions: 9.37 µM
T4 sequence (whole entry): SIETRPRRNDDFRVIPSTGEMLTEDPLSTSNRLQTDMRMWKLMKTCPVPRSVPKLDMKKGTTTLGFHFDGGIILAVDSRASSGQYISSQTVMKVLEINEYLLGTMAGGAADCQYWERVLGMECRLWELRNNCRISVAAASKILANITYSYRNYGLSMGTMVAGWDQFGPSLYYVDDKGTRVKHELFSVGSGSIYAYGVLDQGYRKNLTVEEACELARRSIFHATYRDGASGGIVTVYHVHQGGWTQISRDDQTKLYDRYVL

[9] = species on record: Homo sapiens; test: To identify inhibition of the IFN signalling (Jak-Stat) pathway via expression of an eGFP reporter gene under the control of an IFN-stimulated response element (ISRE) containing MxA promoter.; assay type: functional; conditions: 30 µM
[10] = target: Shiga toxin 2 (Escherichia coli O157:H7) (UniProt P09385+P09386); test: E. coli 0.157:H7 Shiga Toxin SOP - stx2 screening assay; assay type: functional; conditions: 30 µM
[11] = target: T5, Tyrosyl-tRNA synthetase, putative (Trypanosoma cruzi (strain CL Brener)) (UniProt Q4DSP6); test: Trypanosoma cruzi tyrosyl tRNA synthetase (TcYRS) _High Tyrosine SOP; assay type: functional; conditions: 30 µM; note: in the data most compounds retested in dose-response had high values
T5 sequence (whole entry): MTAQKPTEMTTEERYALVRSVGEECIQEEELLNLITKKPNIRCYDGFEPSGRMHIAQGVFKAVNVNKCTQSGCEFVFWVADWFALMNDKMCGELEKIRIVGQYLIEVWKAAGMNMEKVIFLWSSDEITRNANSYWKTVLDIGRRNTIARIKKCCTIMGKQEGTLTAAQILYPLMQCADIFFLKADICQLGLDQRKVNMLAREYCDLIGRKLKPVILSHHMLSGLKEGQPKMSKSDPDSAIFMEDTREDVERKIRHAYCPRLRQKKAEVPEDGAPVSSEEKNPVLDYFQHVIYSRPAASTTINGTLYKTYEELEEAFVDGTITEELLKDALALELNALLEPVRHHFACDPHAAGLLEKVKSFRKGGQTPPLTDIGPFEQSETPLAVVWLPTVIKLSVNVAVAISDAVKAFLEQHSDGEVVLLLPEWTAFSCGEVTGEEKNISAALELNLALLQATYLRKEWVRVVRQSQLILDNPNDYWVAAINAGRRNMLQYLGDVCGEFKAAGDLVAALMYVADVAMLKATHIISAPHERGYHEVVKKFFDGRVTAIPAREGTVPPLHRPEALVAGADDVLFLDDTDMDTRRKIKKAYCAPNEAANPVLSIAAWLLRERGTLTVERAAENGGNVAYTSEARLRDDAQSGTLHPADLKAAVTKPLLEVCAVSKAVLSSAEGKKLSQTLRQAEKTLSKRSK

[12] = target: T5, Tyrosyl-tRNA synthetase, putative (Trypanosoma cruzi (strain CL Brener)); test: Trypanosoma cruzi tyrosyl tRNA synthetase (TcYRS) SOP; assay type: functional; conditions: 30 µM
[13] = target: Chromo domain-containing protein 1 (Saccharomyces cerevisiae (strain ATCC 204508 / S288c) (Baker's yeast)) (UniProt P32657); test: ScCHD-1 Enzyme Inhibition Assay; assay type: functional; conditions: 30 µM; note: in the data most compounds retested in dose-response had high values
Sequence of Chromo domain-containing protein 1 (Saccharomyces cerevisiae (strain ATCC 204508 / S288c) (Baker's yeast)) (P32657 whole entry, the tested form may be a part): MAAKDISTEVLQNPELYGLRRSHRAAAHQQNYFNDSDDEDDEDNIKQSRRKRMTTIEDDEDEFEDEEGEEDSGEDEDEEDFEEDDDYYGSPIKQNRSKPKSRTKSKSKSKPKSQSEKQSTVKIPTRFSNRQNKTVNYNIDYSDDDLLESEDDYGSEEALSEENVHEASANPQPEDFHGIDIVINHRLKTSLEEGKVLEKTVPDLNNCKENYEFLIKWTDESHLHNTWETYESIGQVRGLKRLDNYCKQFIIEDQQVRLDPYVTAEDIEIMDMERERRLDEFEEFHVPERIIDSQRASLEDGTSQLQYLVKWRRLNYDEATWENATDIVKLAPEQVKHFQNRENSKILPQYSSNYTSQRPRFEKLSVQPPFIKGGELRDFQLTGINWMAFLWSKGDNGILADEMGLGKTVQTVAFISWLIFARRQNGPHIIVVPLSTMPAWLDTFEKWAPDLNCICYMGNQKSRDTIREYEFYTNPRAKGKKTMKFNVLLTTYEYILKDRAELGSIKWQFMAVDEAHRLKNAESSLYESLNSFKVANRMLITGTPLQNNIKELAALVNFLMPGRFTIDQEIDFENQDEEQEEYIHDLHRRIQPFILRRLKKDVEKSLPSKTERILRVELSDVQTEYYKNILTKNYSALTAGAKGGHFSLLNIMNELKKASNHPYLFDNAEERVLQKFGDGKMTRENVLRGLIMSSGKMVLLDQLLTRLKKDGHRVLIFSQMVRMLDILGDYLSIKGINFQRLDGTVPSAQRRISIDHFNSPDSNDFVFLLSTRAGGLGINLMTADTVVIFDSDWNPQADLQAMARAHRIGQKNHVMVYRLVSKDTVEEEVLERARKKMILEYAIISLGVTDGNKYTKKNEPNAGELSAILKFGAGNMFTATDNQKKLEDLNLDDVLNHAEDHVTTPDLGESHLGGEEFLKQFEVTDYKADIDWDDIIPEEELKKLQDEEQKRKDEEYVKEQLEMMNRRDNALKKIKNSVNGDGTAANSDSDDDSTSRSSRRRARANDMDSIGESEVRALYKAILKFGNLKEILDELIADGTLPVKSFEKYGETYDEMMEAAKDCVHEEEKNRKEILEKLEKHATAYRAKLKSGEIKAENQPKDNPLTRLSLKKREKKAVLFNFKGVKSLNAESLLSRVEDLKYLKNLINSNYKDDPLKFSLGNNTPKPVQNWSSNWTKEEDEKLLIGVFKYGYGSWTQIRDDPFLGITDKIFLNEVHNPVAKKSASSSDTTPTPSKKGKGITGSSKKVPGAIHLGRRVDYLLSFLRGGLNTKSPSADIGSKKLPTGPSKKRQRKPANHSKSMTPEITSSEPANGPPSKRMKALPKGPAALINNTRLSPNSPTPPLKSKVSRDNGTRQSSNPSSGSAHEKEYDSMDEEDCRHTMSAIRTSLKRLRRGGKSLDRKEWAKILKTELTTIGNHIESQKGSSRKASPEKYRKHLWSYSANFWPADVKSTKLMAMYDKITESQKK

Sequence of Sialic acid-binding Ig-like lectin 9 (Homo sapiens) (Q9Y336 whole entry): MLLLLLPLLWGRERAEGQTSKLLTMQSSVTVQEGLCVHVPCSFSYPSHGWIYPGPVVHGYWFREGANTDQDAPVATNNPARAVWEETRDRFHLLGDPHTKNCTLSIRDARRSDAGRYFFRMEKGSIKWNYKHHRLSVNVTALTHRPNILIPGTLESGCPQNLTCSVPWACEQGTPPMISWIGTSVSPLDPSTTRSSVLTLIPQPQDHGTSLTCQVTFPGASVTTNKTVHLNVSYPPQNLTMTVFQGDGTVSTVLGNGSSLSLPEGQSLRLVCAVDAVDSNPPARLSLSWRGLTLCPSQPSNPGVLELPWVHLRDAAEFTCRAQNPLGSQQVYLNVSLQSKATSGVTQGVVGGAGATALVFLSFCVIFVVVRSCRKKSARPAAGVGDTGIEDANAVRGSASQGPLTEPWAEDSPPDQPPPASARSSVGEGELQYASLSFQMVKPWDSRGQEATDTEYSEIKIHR
Sequence of Protein translocase subunit SecA (Escherichia coli (strain K12)) (P10408 whole entry): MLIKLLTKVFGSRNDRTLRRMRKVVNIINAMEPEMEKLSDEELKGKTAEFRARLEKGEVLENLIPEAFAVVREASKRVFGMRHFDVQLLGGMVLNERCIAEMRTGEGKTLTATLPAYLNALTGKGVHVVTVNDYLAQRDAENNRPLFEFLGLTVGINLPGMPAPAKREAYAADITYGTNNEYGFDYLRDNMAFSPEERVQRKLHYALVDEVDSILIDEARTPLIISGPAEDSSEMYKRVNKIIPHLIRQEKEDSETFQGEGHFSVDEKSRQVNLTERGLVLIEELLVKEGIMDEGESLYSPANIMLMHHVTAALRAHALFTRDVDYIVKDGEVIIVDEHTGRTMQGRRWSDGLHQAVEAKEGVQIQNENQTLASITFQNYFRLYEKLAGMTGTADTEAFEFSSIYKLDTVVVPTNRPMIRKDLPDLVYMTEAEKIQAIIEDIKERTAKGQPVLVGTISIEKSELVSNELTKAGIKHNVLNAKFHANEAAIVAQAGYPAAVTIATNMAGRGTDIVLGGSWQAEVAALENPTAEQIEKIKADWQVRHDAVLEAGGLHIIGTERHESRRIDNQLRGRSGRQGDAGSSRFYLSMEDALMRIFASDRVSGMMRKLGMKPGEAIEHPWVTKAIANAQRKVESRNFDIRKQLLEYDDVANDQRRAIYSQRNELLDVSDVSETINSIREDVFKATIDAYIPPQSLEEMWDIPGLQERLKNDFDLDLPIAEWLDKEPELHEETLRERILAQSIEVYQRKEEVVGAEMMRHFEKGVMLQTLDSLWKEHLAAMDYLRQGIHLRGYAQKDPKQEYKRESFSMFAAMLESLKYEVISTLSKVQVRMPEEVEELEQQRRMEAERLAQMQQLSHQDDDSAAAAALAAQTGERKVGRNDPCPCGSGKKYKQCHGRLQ

Row | SMILES | Percent Effect [1] | Percent Effect [2] | Percent Effect [3] | Percent Effect [4] | Percent Effect [5] | Percent Effect [6] | Percent Effect [7] | Percent Effect [8] | Percent Effect [9] | Percent Effect [10] | Percent Effect [11] | Percent Effect [12] | Percent Effect [13]
1 | CCN(CC)C(=O)c1ccc(NC(=O)CNc2ccc(Br)cc2F)cc1 | -3.06% | 10.5% | 0.958% | 1.85% | -6.58% | 1.85% | -17.8% | 12% | 2.22% | -41.8% | 5.32% | 20.8% | -13%
2 | Cc1ccc(N2CCO[C@H]3CN(CC4CC4)C[C@H]32)nn1 | -4.5% | 2.7% | -6.1% | 0.95% | -5.02% | 7.14% | -0.319% | 19.6% | -33.8% | 1.42% | 1.08% | 7.69% | 5.67%
3 | O=C1NC2(CCNCC2)CC1c1cccnc1 (stereo not given) | -0.858% | 10.7% | -1.51% | 15.3% | -10.1% | -6.89% | 2.1% | 8.55% | 13.1% | -1.63% | 4.25% | 8.97% | -2.26%
4 | COc1ccccc1OCC(=O)N1CCN(Cc2noc(C)n2)CC1 | -5.45% | 13.5% | 3.51% | -4.95% | 22% | 5.96% | 5.21% | 6.09% | 2.23% | 3.27% | 4.3% | 13.6% | -7.11%
5 | CCS(=O)(=O)NC[C@]12COC[C@H]1CN(Cc1cc(C)on1)C2 | -3.29% | 0% | -3.83% | 4.08% | 3.76% | -0.684% | 4.14% | 20.9% | -25% | 1.54% | 5.41% | 12.8% | -1.96%
6 | Fc1cnc(N2CCO[C@H]3CN(CC4CCC4)C[C@H]32)nc1 | -5.78% | 16% | -2.5% | -5.38% | 0.543% | 1.93% | -59.3% | 14.5% | 5.62% | -17.2% | -4.17% | 17.5% | -17.8%
7 | Cc1ccc(CC(=O)N2CCN(CC(O)c3ccccc3)CC2)cn1 (stereo not given) | 1.4% | 5.26% | 1.83% | -2.25% | 3.56% | 5.83% | 5.75% | 1.5% | -4.04% | 2.79% | 5.39% | 17.1% | -5.71%
8 | Cc1ccccc1CC(C)NCc1c(C)nn(C)c1N1CCOCC1 (stereo not given) | -3.17% | -1.39% | -4.34% | -1.27% | -1.05% | 5.93% | -2.21% | 2.46% | -20.6% | 16.3% | 3.16% | 2.56% | 102%
9 | CNC(=O)c1ccc2c(c1)C1(CCN(CC(C)C)CC1)C(=O)N2 | -7.23% | 5.41% | 3.94% | -0.561% | -0.632% | -4.2% | 0.248% | 3.52% | 3.77% | 7.05% | 4.3% | 11.1% | -2.94%
10 | COc1cccc(CNC(C)Cn2cccn2)c1OC (stereo not given) | -0.666% | 2.6% | 6.86% | 1.22% | 3.25% | -0.749% | 1.42% | 2.37% | 7.27% | 0.638% | 1.94% | 0% | -2.46%
